Results from publication PMC4552634, “A New Set of Chemical Starting Points with Plasmodium falciparum Transmission-Blocking Potential for Antimalarial Drug Discovery” (PLoS ONE, 2015).
Where two headings read alike, the source gives them in different places. About 3,200 (25%) of roughly 13,000 compounds showed an effect of 50% or more. The list shows a part of the results.

System: P. falciparum stage V gametocytes
Design: BacTiter-Glo ATP luminescence viability of purified stage V gametocytes in 384-well plates, per cent inhibition versus DMSO
Settings: 48 h, 5 µM, inhibitor

O=C(NCc1ccccc1)Nc1ccc(-c2cccc(-c3nc4ccc(C(F)(F)F)cc4[nH]3)c2)cc1 [TCMDC-133160]
% Inhibition: -18.34%

Cc1ccc(CNC(=O)[C@H](CCCN)Nc2nc(Nc3ccccc3)ncc2C)cc1 [TCMDC-134947]
% Inhibition: 27.45%

COc1cc(OC)cc(-c2nn(-c3ccc([N+](=O)[O-])cc3Cl)c(=S)n2Cc2ccco2)c1 [TCMDC-135128]
% Inhibition: 93.16%

O=C(O)C1Cc2c([nH]c3ccccc23)C(c2ccc(Cl)cc2Cl)N1 (stereo not drawn) [TCMDC-125815]
% Inhibition: 25.42%

O=C(C=Cc1cccc(Cl)c1Cl)NC1CCC(CN2CCC(c3c[nH]c4ccccc34)CC2)CC1 (stereo not drawn) [TCMDC-139910]
% Inhibition (% Inhibition): 41.2%

COc1cc2nc(N(C)C3CCN(Cc4ccccc4)CC3)nc(N)c2cc1OC [TCMDC-131894]
% Inhibition: 19.02%

CN(C)CCOc1ccc(N2CCN(CCCCNC(=O)c3ccc(/C=C/c4cc(Cl)cc(Cl)c4)cc3)CC2)cc1 [TCMDC-138290]
% Inhibition: 45.55%

CN1CCC(C(=O)N(Cc2ccc(-c3ccc(CNCCc4ccc(S(C)(=O)=O)cc4)cn3)cc2)Cc2ccc3c(c2)OCO3)CC1 [TCMDC-141505]
% Inhibition: 98.95%

COc1ccc(Nc2nccc(N3CCC(NC(=O)Nc4cccc(C(C)=O)c4)C3)n2)cc1 (stereo not drawn) [TCMDC-133610]
% Inhibition: -16.63%

O=C(/C=C/c1c(Cl)cccc1Cl)NC1CCC(CN2CCC(c3c[nH]c4ccccc34)CC2)CC1 (stereo not drawn) [TCMDC-139856]
% Inhibition (% Inhibition): 7.287%

Cc1cccc(Cl)c1Nc1nnc(-c2cccc(C(=O)NC[C@@H]3CC[C@H]4C[C@@H]3C4(C)C)c2)o1 [TCMDC-135040]
% Inhibition: -14.01%

FC(F)(F)c1ccc(NC(=S)NC2CCC(CN3CCC(c4c[nH]c5ccccc45)CC3)CC2)cc1 (stereo not drawn) [TCMDC-140198]
% Inhibition (% Inhibition): 109.8%

Nc1c(Cl)cc(C(O)CNCCCCCCOCCC=C2CCOCC2)cc1Cl (stereo not drawn) [TCMDC-132097]
% Inhibition: 35.85%

O=C(Nc1ccccc1OC(F)(F)F)NC1CCC(CN2CCC(c3c[nH]c4ccccc34)CC2)CC1 (stereo not drawn) [TCMDC-140185]
% Inhibition (% Inhibition): -31.33%

O=C(Nc1ccccc1Cl)NC1CCC(CN2CCC(c3c[nH]c4ccccc34)CC2)CC1 (stereo not drawn) [TCMDC-140196]
% Inhibition (% Inhibition): 17.3%

Cc1cccc2[nH]c(-c3ccc(-c4cccc(NC(=O)c5cnn6cccnc56)c4)cc3)nc12 [TCMDC-136865]
% Inhibition: 23.94%

O=C(Nc1ccccc1OC(F)(F)F)NC1CCC(CN2CCC(c3c[nH]c4ccccc34)CC2)CC1 (stereo not drawn) [TCMDC-140203]
% Inhibition (% Inhibition): -4.21%

Cc1ccc(NC(=O)c2ccc3ncccc3c2)cc1OC1CCN(Cc2ccsc2)CC1 [TCMDC-134270]
% Inhibition: 12.12%

COc1ccccc1CNCC(O)c1cc(C(F)(F)F)ccc1C(F)(F)F (stereo not drawn) [TCMDC-140376]
% Inhibition: 33.11%

O=C(Nc1cc(C(F)(F)F)cc(C(F)(F)F)c1)NC1CCC(CN2CCC(c3c[nH]c4ccccc34)CC2)CC1 (stereo not drawn) [TCMDC-140199]
% Inhibition (% Inhibition): -51.42%

C=CCNC(CCCCC)c1ccc(OCCOc2ccc(C(CCCCC)NCC=C)cc2)cc1 (stereo not drawn) [TCMDC-137483]
% Inhibition: 106.6%

O=c1cc(NCCCNCc2sc(Br)c(Br)c2Br)[nH]c2ccccc12 [TCMDC-139647]
% Inhibition: -5.668%

Cc1cc(NC(=O)c2ccco2)ccc1OC1CCN(Cc2ccccc2)CC1 [TCMDC-133965]
% Inhibition: 12.37%

O=C(/C=C/c1c(Cl)cccc1Cl)NC1CCC(CN2CCC(c3c[nH]c4ccccc34)CC2)CC1 (stereo not drawn) [TCMDC-139858]
% Inhibition (% Inhibition): -12.84%

FC(F)(F)c1cnc(Sc2nnc(-c3ccco3)o2)c(Cl)c1 [TCMDC-125006]
% Inhibition: -49.8%

COc1cc(OC)c(NC(=O)C2c3ccccc3C(=O)N(CC(C)C)C2c2cccs2)cc1Cl (stereo not drawn) [TCMDC-124760]
% Inhibition: 55.1%

Cc1cnccc1/C=C/c1cccc(OCCCN2CCc3ccc(S(C)(=O)=O)cc3CC2)c1 [TCMDC-135876]
% Inhibition: 29.22%

O=C(Nc1ccccc1Cl)NC1CCC(CN2CCC(c3c[nH]c4ccccc34)CC2)CC1 (stereo not drawn) [TCMDC-140176]
% Inhibition (% Inhibition): -4.106%

O=C(Nc1cc(C(F)(F)F)cc(C(F)(F)F)c1)NC1CCC(CN2CCC(c3c[nH]c4ccccc34)CC2)CC1 (stereo not drawn) [TCMDC-140180]
% Inhibition (% Inhibition): 75.46%

COc1cc2nc(N3CCC(CNC(=O)c4ccc(-c5ccc(C(=O)N(C)C)cc5O)cc4)CC3)nc(N)c2cc1OC [TCMDC-138752]
% Inhibition: 72.56%

Cc1ccoc1C(=O)Nc1cccc(-c2cccc(-c3nc4c(C)cccc4[nH]3)c2)c1 [TCMDC-136836]
% Inhibition: 81.69%

FC(F)(F)c1ccc(NC(=S)NC2CCC(CN3CCC(c4c[nH]c5ccccc45)CC3)CC2)cc1 (stereo not drawn) [TCMDC-140178]
% Inhibition (% Inhibition): 78.37%

O=c1cc(NCCCNC2CCOc3c(Cl)cccc32)[nH]c2ccccc12 (stereo not drawn) [TCMDC-139551]
% Inhibition: -16.88%

COc1cc(C(=O)Nc2ccc(-c3nc4ccccc4[nH]3)cc2)cc(OC)c1OC [TCMDC-125796]
% Inhibition: 51.37%

CNC(=O)CC(=O)NCCc1ccc(Cl)cc1 [TCMDC-131647]
% Inhibition: -3.705%

Cc1cc(NC(=O)NCCN2CCC(NC(=O)c3ccc(C(F)(F)F)cc3)CC2)c2ccccc2n1 [TCMDC-136174]
% Inhibition: -43.73%

COc1ccc(NC(=O)c2ccc(Br)c(C)c2)cc1N1CCN(Cc2ccccc2)CC1 [TCMDC-139031]
% Inhibition: -19.8%

CCOCCCNc1ncc(-c2ccsc2)c(-c2nc(C)cs2)n1 [TCMDC-124842]
% Inhibition: 18.59%

Cc1cccc2[nH]c(-c3ccc(-c4ccc(NC(=O)Nc5cccc(C#N)c5)cc4)cc3)nc12 [TCMDC-133196]
% Inhibition: -20.21%
